PubChem BioAssay (Tox21)
Several values for one entry are separate records, joined by “and”; a condition that tells them apart may be missing. Equal entries are not always repeated. Inconclusive results are not listed. Entries that show only a call come without a potency. Some compounds were tested as several samples or in several runs, with calls that do not always agree. Activity calls are given as the source filed them. The call rests on the fitted dose curve; in most records, active means well fitted cell-killing curve with a large enough effect in the repeat runs; inconclusive means weak or mixed curves, or effect the other way; inactive means no such curve, though single readings can be large or run the other way.

Experiment: qHTS assay for identifying genotoxic compounds that show differential cytotoxicity against isogenic chicken DT40 cell lines with known DNA damage response pathways - wild type cell line (AID 743012); further: nearly all actives have a fitted effect of over 60% in size
Details: DT40 wild type chicken cells viability, CellTiter-Glo, 40 h; series mostly up to 68.4 µM
Description: U.S. Tox21 Program National Center for Advancing Translational Sciences [NCATS] NIH Chemical Genomics Center [NCGC] U.S. Environmental Protection Agency [EPA] National Institutes of Environmental Health Sciences [NIEHS] National Toxicology Program [NTP] U.S. Food and Drug Administration [FDA] Tox21 Assay Overview: DNA repair pathways play a critical role in cellular homeostasis by repairing DNA damage induced by endogenous processes and xenobiotics. Isogenic chicken DT40 cell lines deficient in different DNA repair pathways can be used to identify genotoxic compounds and aid in characterizing the nature of the DNA damage induced. Two DNA repair-deficient cell lines with disrupted genes, Rad54/Ku70 or Rev3, were used to screen the Tox21 10K compound library. Possible genotoxicity was based on the presence of a significant increase in cytotoxicity in one or more of the DNA repair-deficient cell lines compared to that observed in the parental DNA repair-proficient cell line. CellTiter Glo viability assay (Promega, Madison, WI) was used to measure cell viability in these cells after compound treatment. This assay includes the data from the wild type cell line.
Tox21 Assay Protocol Summary: 300 DT40 wild type cells in 5 uL/well were dispensed into white, solid-bottom 1536-well plates using a Multidrop Combi (ThermoFisher Scientific, Waltham, MA) dispenser. After the assay plates were incubated at 37 C/5% CO2 for approximately 0.5 hour, 23 nL of compounds dissolved in DMSO, positive controls or DMSO only was transferred into the assay plate by a pintool work station (Kalypsys, San Diego, CA). The assay plates were incubated at 37 C/5% CO2 for 40 hours. After 5 uL per well of CellTiter-Glo reagent was added into each well of the assay plates, the plates were incubated for 30 min at room temperature and the luminescence intensity of the plates was measured using a ViewLux (PerkinElmer, Shelton, CT) plate reader.
Potency means the concentration at half of the fitted maximal effect.

Row | SMILES | Potency
1 | Clc1ccc(C(Cl)(Cl)Cl)cc1 | inactive
2 | CCCCCCCCCCCCCl | inactive
3 | CCNc1nc(Cl)nc(NC(C)(C)C#N)n1 | inactive
4 | ClC(Cl)=C(Cl)C(Cl)=C(Cl)Cl | inactive
5 | O=C1CCCO1 | inactive
6 | C[N+](C)(C)CC(=O)O | inactive
7 | ClC(Cl)(Cl)c1ccccc1 | inactive
8 | CCCCCCCCCC(CC)c1ccc(S(=O)(=O)O)cc1 (stereo not given) | inactive and 18.8 µM (active)
9 | CCOP(=O)(OCC)OCC | inactive
10 | CC(C)=CC1C(C(=O)OCc2cccc(Oc3ccccc3)c2)C1(C)C (stereo not given) | inactive
11 | Clc1ccccc1-c1nnc(-c2ccccc2Cl)nn1 | inactive
12 | O=NN(c1ccccc1)c1ccccc1 | inactive
13 | N#CCCCCC#N | inactive
14 | Cc1cc(Cl)ccc1N=CN(C)C | inactive
15 | O=[N+]([O-])c1ccc(Cl)c([N+](=O)[O-])c1 | 2.77 µM (active) and 1.72 µM (active)
16 | CCC[CH2][Sn]([Cl])([CH2]CCC)[CH2]CCC | 546 nM (active) and 486 nM (active)
17 | CCOP(=S)(OCC)SCn1c(=O)oc2cc(Cl)ccc21 | 27.3 µM (active)
18 | CN(C)P(=O)(N(C)C)N(C)C | inactive
19 | ClC(Cl)(Cl)Br | inactive
20 | CNC(=O)CSP(=S)(OC)OC | inactive

Row | SMILES | Potency
21 | CN(C)c1nc(=O)n(C2CCCCC2)c(=O)n1C | inactive
22 | Clc1cccc(C(Cl)(Cl)Cl)n1 | inactive
23 | Cn1c(-c2ccccc2)cc(-c2ccccc2)[n+]1C | 12.2 µM (active) and 1.37 µM (active)
24 | CC[n+]1c(-c2ccccc2)c2cc(N)ccc2c2ccc(N)cc21 | 211 nM (active) and 531 nM (active) and 171 nM (active)
25 | CC(C)=CC1C(C(=O)OCN2C(=O)C3=C(CCCC3)C2=O)C1(C)C (stereo not given) | 43.3 µM (active)
26 | CN(C)c1ccccc1 | inactive
27 | N#CC(c1ccccc1)c1ccccc1 | inactive
28 | C=CC(Cl)CCl (stereo not given) | inactive
29 | COc1ccc(C=O)cc1OC | inactive
30 | NN=C(N)N | inactive
31 | CS(=O)(=O)NC(=O)c1cc(Oc2ccc(C(F)(F)F)cc2Cl)ccc1[N+](=O)[O-] | inactive
32 | CC(C)(O)C#N | inactive
33 | CCN(CC)C(=O)C(C)Oc1cccc2ccccc12 (stereo not given) | 10.9 µM (active)
34 | CC(O)CN(CC(C)O)CC(C)O (stereo not given) | inactive
35 | OCCOCCO | inactive
36 | Cl | inactive and 54.5 µM (active)
37 | CC1(C)Cc2cccc(O)c2O1 | inactive
38 | Clc1cccc(Cl)c1 | inactive
39 | CCC/C=N/O | inactive
40 | N#Cc1nn(-c2c(Cl)cc(C(F)(F)F)cc2Cl)c(N)c1S(=O)C(F)(F)F (stereo not given) | 8.41 µM (active) and 2.75 µM (active)
